The values below come from PubChem BioAssay (EPA / NIEHS).

Inconclusive results are not listed. Calls of active or inactive are those of the source. Rule for the calls: active = hit-call score of the fitted dose curve at least 0.9, where 1 is the maximum; inconclusive = response in the unintended direction; inactive = score below 0.9.

Read-out in the experiment: xenobiotic metabolism (CYP2C9), CYP2C9 (gene 1559)
Put plainly: CLD_CYP2C9_6hr: CellzDirect (CLD) Gene Expression Assay for xenobiotic metabolism (CYP2C9) at 6 hours (AID 2283664). As for the experimental part:
CLD_6hr is a cell-based, multiplexed-readout assay that uses hepatocyte, a human liver primary cell, with measurements taken at 6 hours after chemical dosing in a 96-well plate.CLD_CYP2C9_6hr is one of 16 assay component(s) measured or calculated from the CLD_6hr assay. It is designed to make measurements of mRNA induction, a form of inducible reporter, as detected with chemiluminescence signals by Quantitative Nuclease Protection Assay (qNPA) technology.Data from the assay component CLD_CYP2C9_6hr was analyzed at the endpoint, CLD_CYP2C9_6hr, in the positive analysis fitting direction relative to DMSO as the negative control and baseline of activity. Using a type of inducible reporter, gain-of-signal activity can be used to understand changes in the reporter gene as they relate to the gene CYP2C9. Furthermore, this assay endpoint can be referred to as a primary readout. To generalize the intended target to other relatable targets, this assay endpoint is annotated to the cyp intended target family, where subfamily is xenobiotic metabolism.
Human hepatocyte cultures were treated daily for two consecutive days with fresh dosing solutions containing appropriate concentrations of the 320 ToxCast chemicals (chemical identities were blinded to CellzDirect and other ToxCast collaborators), vehicle control (0.2% DMSO), and positive control inducers as summarized in Table 1. Due to the large number of treatment groups and chemicals examined, the ToxCast chemicals were divided into two groups (spanning two independent cultures of hepatocytes from separate donor preparations (Hu778: ToxCast plates 1 and 2; Hu776: ToxCast plates 3 and 4). Each preparation of human hepatocyte cultures was treated with respective vehicle control, medium only control, set of six positive controls/reference chemicals for the five hepatic receptor pathways, and a subset of eight of the ToxCast chemicals (indoxacarb, pyrithiobac-sodium, norflurazon, cyhalofop-butyl, methomyl, thiram, acetochlor, and propiconazole). These replicate data, coupled with internal replicates designed within the blinded ToxCast chemical library, provided additional data to evaluate interindividual differences between hepatocyte preparations and their potential impact on chemical profiles.Cell morphology and integrity were evaluated using phase-contrast microscopy as an indicator of hepatocyte cell health (Tyson & Green, 1987). Cultures for each treatment group (i.e., media, vehicle [0.2% DMSO], positive control inducers [multiple concentrations], and the ToxCast chemicals [multiple concentrations]) were observed and cell morphology was assessed relative to vehicle control cultures at each harvest time point (0, 6, 24, or 48 h). […] Images were evaluated at the conclusion of the study to assess changes in cell integrity and account for the effects of chemical exposure on uncharacteristic changes in concentration-dependent gene expression profiles. The results from these determinations of apparent cytotoxicity were annotated (yes/no) alongside the corresponding qNPA data for reference.At the conclusion of each treatment period, hepatocyte cultures (96-well) were washed with 1 volume of HBSS, lysed by addition of 25 ul ArrayPlate lysis buffer (HTG, Tucson, AZ), and 70 ul/well of Denaturation Oil, denatured by incubation at 95C for 10 min, and frozen at approximately -70C until analysis by nuclease protection assay (qNPA) (Roberts et al., 2007). For qNPA analysis, cell lysates were thawed at 50C for approximately 30 min, qNPA probes were added, and samples were incubated at 95C for 10 min to begin the detection process by denaturing the target RNA, dissociating the duplexes and secondary structure hybridization. At the conclusion of the hybridization period, S1 nuclease reagent was added to each sample to digest all nonprotected nucleotides at 50C for 60-90 min. […]
Consider `CC(C)=CC1C(C(=O)OCc2coc(Cc3ccccc3)c2)C1(C)C` (stereo not given), for which the molecule was classed as inactive.

Regarding `CCNP(=S)(OC)O/C(C)=C/C(=O)OC(C)C` (stereo not given), the molecule was classed as inactive.

For the molecule `CCC(C)n1c(=O)[nH]c(C)c(Br)c1=O` (stereo not given), the call was inactive.

For `CS(=O)(=O)c1cc(C(F)(F)F)ccc1C(=O)c1cnoc1C1CC1`, the result was inactive.

For the molecule `CO/N=C(/C1=NOCCO1)c1ccccc1Oc1ncnc(Oc2ccccc2Cl)c1F`, the molecule was classed as inactive.

Regarding `O=C1C2CC=CCC2C(=O)N1SC(Cl)(Cl)Cl` (stereo not given), the call was inactive.

With `CCOc1nc(C(Cl)(Cl)Cl)ns1`, the result was inactive.

For the molecule `COc1cc(OC)nc(NC(=O)NS(=O)(=O)c2ncccc2OCC(F)(F)F)n1`, the result was inactive.

Turning to `CN=C=S`, the result was inactive.

Consider `CC1(C)C(C(=O)OC(C#N)c2cccc(Oc3ccccc3)c2)C1(C)C` (stereo not given), for which the molecule was called inactive.

On to `O=C(O)c1c(Cl)ccc2cc(Cl)cnc12`, for which the outcome was inactive.

With `CC(C)N1C(=O)N(c2ccccc2)CSC1=NC(C)(C)C`, the result was inactive.

In the case of `CCOc1nc(F)cc2nc(S(=O)(=O)Nc3c(Cl)cccc3Cl)nn12`, the molecule was called inactive.

For the molecule `Cc1nc(N(C)C)nc(OC(=O)N(C)C)c1C`, the result was inactive.

For the molecule `C=CCOC(=O)C(C)(C)OC(=O)c1cc(-n2c(=O)cc(C(F)(F)F)n(C)c2=O)ccc1Cl`, the result was inactive.

Take `COP(=O)(OC)O/C(C)=C/C(=O)N(C)C`: the outcome was inactive.

For `CC(C)N1C(=O)c2ccccc2NS1(=O)=O`, the molecule was called inactive.

For `COc1ccc(-c2ccccc2)cc1NNC(=O)OC(C)C`, the result was inactive.

Regarding `N#Cc1c(Cl)cccc1Cl`, the molecule was classed as inactive.

In the case of `N#Cc1c[nH]cc1-c1cccc2c1OC(F)(F)O2`, the molecule was classed as inactive.

As to `CCCCC(C#N)(Cn1cncn1)c1ccc(Cl)cc1` (stereo not given), the molecule was called inactive.

With `Cc1ccc(N=CN(C)C=Nc2ccc(C)cc2C)c(C)c1`, the call was inactive.

As for `CCNC(=O)NC(=O)C(C#N)=NOC`, the call was inactive.

`COC(=O)NS(=O)(=O)c1ccc(N)cc1`: the outcome was inactive.

Turning to `CCOP(=O)(OCC)Oc1nc(Cl)c(Cl)cc1Cl`, the result was inactive.

With `CCOP(=S)(OCC)Oc1nc(Cl)n(C(C)C)n1`, the result was inactive.

`Nc1c(Cl)c(Cl)nc(C(=O)O)c1Cl`: the molecule was classed as inactive.

Take `CSC(=O)c1c(C(F)F)nc(C(F)(F)F)c(C(=O)SC)c1CC(C)C`: the call was inactive.

Consider `CC1(C)CCC(=Cc2ccc(Cl)cc2)C1(O)Cn1cncn1` (stereo not given), for which the outcome was inactive.

For the molecule `COCC(C)N(C(=O)CCl)c1c(C)csc1C` (stereo not given), the result was inactive.

Take `Nc1c(Cl)c(F)nc(OCC(=O)O)c1Cl`: the molecule was called inactive.

As for `CS(=O)(=O)c1ccc(C(=O)C2C(=O)CCCC2=O)c([N+](=O)[O-])c1`, the result was inactive.

For the molecule `OC(c1ccc(Cl)cc1)(c1ccc(Cl)cc1)C(Cl)(Cl)Cl`, the result was inactive.

For `COCC(=O)N(c1c(C)cccc1C)C(C)C(=O)OC` (stereo not given), the result was inactive.

For `COc1cc(Cl)c(OC)cc1Cl`, the call was inactive.
